Inconclusive results are not listed. Unmarked numbers belong to inactive results. Calls of active or inactive are those of the source. Calls come from the whole dose curve; as a rule, active = well fitted curve in the direction sought with a large enough effect; inconclusive = small, poorly fitted or top-dose-only effect, or another doubt; inactive = no such curve, though single readings can be large; an effect the other way counts as inactive or inconclusive.
What was measured:
[1] = Primary redox qHTS assay for identification of artifact compounds. (AID 1845223)
Procedure, shortened: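 Redox-cycling detection via DTT (250 uM final) oxidation coupled to Amplex Red (25 uM)/HRP (250 mU/mL) in HBSS. 15 min preincubation plus 30 min after DTT, room temperature. Ex/Em 525/598 nm; 4-parameter Hill fit against DMSO and 10 uM DA3003.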

[2] = Quantitative High-Throughput drug screen in 47 multiple myeloma cell lines against the NCATS MIPE library collection: FR4_PLB cell viability assay (AID 1918924; note: potency is the fitted concentration of half-maximal effect; nearly all actives have a fitted effect of over 35% in size)
Procedure, shortened: (§1)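 qHTS of the MIPE 4.0 collection: 500 myeloma cells/well, 48 h drug exposure at 37C in 5% CO2, then CellTiter-Glo for 5 min at room temperature before luminescence reading.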

[3] = Quantitative High-Throughput drug screen in 47 multiple myeloma cell lines against the NCATS MIPE library collection: Delta47_JCRB cell viability assay (AID 1918925; note: potency is the fitted concentration of half-maximal effect; nearly all actives have a fitted effect of over 45% in size)
Procedure, shortened: as §1

[4] = Quantitative High-Throughput drug screen in 47 multiple myeloma cell lines against the NCATS MIPE library collection: EJM_DSMZ cell viability assay (AID 1918926; note: potency is the fitted concentration of half-maximal effect; nearly all actives have a fitted effect of over 30% in size)
Procedure, shortened: as §1

[5] = Quantitative High-Throughput drug screen in 47 multiple myeloma cell lines against the NCATS MIPE library collection: AMO1_DSMZ cell viability assay (AID 1918927; note: nearly all actives have a fitted effect of over 30% in size; note: potency is the fitted concentration of half-maximal effect)
Procedure, shortened: as §1

[6] = Quantitative High-Throughput drug screen in 47 multiple myeloma cell lines against the NCATS MIPE library collection: ARP1_JJKsccF8 cell viability assay (AID 1918928; note: potency is the fitted concentration of half-maximal effect; nearly all actives have a fitted effect of over 40% in size)
Procedure, shortened: (§2)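 500 cells/well; MIPE 4.0 library pinned in; 48 h, 37 °C, 5% CO2; CellTiter-Glo ATP luminescence. Controls: DMSO = 100% viability, medium only = 0%.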

[7] = Quantitative High-Throughput drug screen in 47 multiple myeloma cell lines against the NCATS MIPE library collection: ARD_JJKsccE7 cell viability assay (AID 1918929; note: potency is the fitted concentration of half-maximal effect)
Procedure, shortened: as §1

[8] = Quantitative High-Throughput drug screen in 47 multiple myeloma cell lines against the NCATS MIPE library collection: Karpas620_DSMZ cell viability assay (AID 1918959); note: nearly all actives have a fitted effect of over 30% in size; note: potency is the fitted concentration of half-maximal effect
Procedure, shortened: as §1

[9] = Quantitative High-Throughput drug screen in 47 multiple myeloma cell lines against the NCATS MIPE library collection: KMM1_JCRB cell viability assay (AID 1918960); note: nearly all actives have a fitted effect of over 30% in size; note: potency is the fitted concentration of half-maximal effect
Procedure, shortened: as §2

[10] = Quantitative High-Throughput drug screen in 47 multiple myeloma cell lines against the NCATS MIPE library collection: Karpas417_ECACC cell viability assay (AID 1918961); settings: Karpas417 myeloma viability, CellTiter-Glo ATP luminescence, 48 h; viability (% of DMSO): at 45.8 µM (top of the series); note: potency is the fitted concentration of half-maximal effect
Procedure, shortened: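 Luminescent ATP measurement with CellTiter-Glo gives viability, scaled between DMSO-only wells (100%) and media-only wells (0%). Cells, 500 per well, faced library compounds for 48 hours at 37C.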

Row | Structure (SMILES) | redox activity (% of DA3003) [1] | Potency [2] | Potency [3] | Potency [4] | Potency [5] | Potency [6] | Potency [7] | Potency [8] | Potency [9] | Potency [10] | Potency [1]
1 | CC(=O)c1c(C)c2cnc(Nc3ccc(N4CCNCC4)cn3)nc2n(C2CCCC2)c1=O | -5.59% [at 6.41 µM] | 18700 nM (active) | 23500 nM (active) | 18700 nM (active) | 16600 nM (active) | 14800 nM (active) | 14800 nM (active) | 26400 nM (active) | 20900 nM (active) | 16600 nM (active) | –
2 | CC(C)c1nn(-c2c(Cl)cccc2Cl)c2nc(Cc3ccc(OCCO)cc3)[nH]c(=O)c12 | – | 105 nM (active) | 166 nM (active) | 132 nM (active) | inactive | 118 nM (active) | inactive | inactive | inactive | inactive | inactive
3 | CN(C)Cc1c(C(=O)NCCOc2ccc(C(=O)NO)cc2)oc2ccccc12 | – | 526 nM (active) | 1050 nM (active) | 1870 nM (active) | 526 nM (active) | 526 nM (active) | 590 nM (active) | 743 nM (active) | 469 nM (active) | 372 nM (active) | inactive
4 | CCc1cc2c(cc1N1CCC(N3CCOCC3)CC1)C(C)(C)c1[nH]c3cc(C#N)ccc3c1C2=O | – | – | – | – | – | – | – | – | – | – | inactive
5 | Nc1ncnc2c1c(-c1cccc(OCc3ccccc3)c1)cn2C1CC(CN2CCCC2)C1 (stereo unspecified) | – | 26400 nM (active) | 59 nM (active) | 23500 nM (active) | 16600 nM (active) | 16600 nM (active) | 1180 nM (active) | 5900 nM (active) | 4180 nM (active) | – | inactive
6 | CNC(=O)c1ccccc1Nc1nc(Nc2ccc(N3CCOCC3)cc2OC)ncc1Cl | – | 13200 nM (active) | 148 nM (active) | 13200 nM (active) | 418 nM (active) | 935 nM (active) | 93.5 nM (active) | – | – | – | inactive
7 | CC1(O)CC(c2nc(-c3ccc4ccc(-c5ccccc5)nc4c3)c3c(N)nccn23)C1 (stereo unspecified) | – | 7430 nM (active) | 83.3 nM (active) | 6620 nM (active) | 2960 nM (active) | 5900 nM (active) | 105 nM (active) | 590 nM (active) | 1050 nM (active) | – | inactive
8 | c1nc2nc(Nc3ccc(N4CCOCC4)cc3)nc(NC3CCCCC3)c2[nH]1 | – | 26400 nM (active) | 6620 nM (active) | 14800 nM (active) | 4690 nM (active) | 14800 nM (active) | 3320 nM (active) | 6620 nM (active) | 4690 nM (active) | 743 nM (active) | inactive
9 | CS(=O)(=O)N1CCN(Cc2cc3nc(-c4cccc5[nH]ncc45)nc(N4CCOCC4)c3s2)CC1 | – | – | – | – | – | – | – | – | – | – | inactive
10 | CC[C@@]1(O)C(=O)OCc2c1cc1n(c2=O)Cc2cc3cc(O)ccc3nc2-1 | – | 1180 nM (active) | 187 nM (active) | 372 nM (active) | 74.3 nM (active) | 418 nM (active) | 2350 nM (active) | 1870 nM (active) | 148 nM (active) | – | inactive
11 | O=C(O)c1ccc2c(c1)nc(Nc1cccc(Cl)c1)c1ccncc12 | – | 5260 nM (active) | 4180 nM (active) | 9350 nM (active) | 5900 nM (active) | 9350 nM (active) | 8330 nM (active) | 4180 nM (active) | 4690 nM (active) | 935 nM (active) | inactive
12 | Nc1ncnc2c1c(-c1cnc3[nH]ccc3c1)nn2C1CCCC1 | – | 662 nM (active) | 235 nM (active) | 6620 nM (active) | 662 nM (active) | 743 nM (active) | 1320 nM (active) | 662 nM (active) | 66.2 nM (active) | – | inactive
13 | COc1ccc(OC)c(-c2nnc3ccc(-c4ccc(OC)c(O[C@@H]5CCOC5)c4)nn23)c1 | – | 11800 nM (active) | 9350 nM (active) | 16600 nM (active) | 26400 nM (active) | 18700 nM (active) | 16600 nM (active) | 8330 nM (active) | 8330 nM (active) | 10500 nM (active) | inactive
14 | Cn1c2ccccc2c2c3c(c4c5ccccc5n(CCC#N)c4c21)CNC3=O | – | 4690 nM (active) | 1480 nM (active) | 2960 nM (active) | 935 nM (active) | 7430 nM (active) | 2350 nM (active) | 2350 nM (active) | 935 nM (active) | 148 nM (active) | inactive
15 | CN1CCN(Cc2ccc(NC(=O)Nc3ccc(Oc4cc(NC(=O)C5CC5)ncn4)cc3)cc2C(F)(F)F)CC1 | – | 296 nM (active) | 148 nM (active) | 332 nM (active) | inactive | 372 nM (active) | inactive | inactive | inactive | inactive | inactive
16 | C=CC(=O)N1CCC[C@@H](n2nc(-c3ccc(Oc4ccccc4)cc3)c3c(N)ncnc32)C1 | – | – | – | – | – | – | – | – | – | – | inactive
17 | CCc1c2c(nc3ccc(O)cc13)-c1cc3c(c(=O)n1C2)COC(=O)[C@]3(O)CC | – | 590 nM (active) | 37.2 nM (active) | 187 nM (active) | 11.8 nM (active) | 187 nM (active) | 1660 nM (active) | 743 nM (active) | 132 nM (active) | 332 nM (active) | inactive

From PubChem BioAssay (NCATS)
